Reference: PubChem BioAssay (EPA / NIEHS)
“And” between values parts separate entries of the source, which are not always exact repeats. Equal entries are not always repeated. Where a structure was tested more than once in an assay, its records may differ in their call. The source made the active and inactive calls. The calls were made as follows: active = hit-call score of the fitted dose curve at least 0.9, where 1 is the maximum; inactive = score below 0.9.

What was measured:
[1] = read-out: Human Leukocyte Antigen - DR isotype (HLADR), HLA-DRA (gene 3122); assay: BSK_3C_HLADR: BioMAP Diversity Plus: 3C Assay for Human Leukocyte Antigen - DR isotype (HLADR) Biomarker Activity (AID 2283019); conditions: primary human endothelial cells (HUVEC); actives raise or lower the signal;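 as to outcome: ELISA of cell-surface HLA-DR on HUVEC 24 h after dosing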
Procedure, shortened: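 Primary human umbilical vein endothelial cells (3C system) were dosed with compound and cell-surface HLA-DR was quantified by ELISA at 24 h. Activity was fitted bidirectionally against DMSO as negative control and baseline.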

[2] = read-out: Vascular endothelial growth factor receptor 2 (Homo sapiens) (UniProt P35968); assay: BSK_4H_VEGFRII: BioMAP Diversity Plus: 4H Assay for Vascular endothelial growth factor receptor 2 (VEGFR2) Biomarker Activity (AID 2283031); conditions: primary human endothelial cells (HUVEC); actives raise or lower the signal;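 as to AC50: cell-surface VEGFR2 protein level quantified by ELISA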
Procedure, shortened: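 Primary human umbilical vein endothelial cells in the BioMAP 4H system were dosed with test chemical, and 24 h later VEGFRII was measured by ELISA. Activity was fitted bidirectionally against DMSO as negative control and baseline.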

[3] = read-out: Low-density lipoprotein receptor (LDLR), LDLR (gene 3949); assay: BSK_CASM3C_LDLR: BioMAP Diversity Plus: CASM3C Assay for Low-density lipoprotein receptor (LDLR) Biomarker Activity (AID 2283045); conditions: primary human coronary artery smooth muscle cells; actives raise or lower the signal;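 also: LDLR protein level on the cell surface quantified by ELISA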
[4] = read-out: Monokine induced gamma interferon (MIG), CXCL9 (gene 4283); assay: BSK_CASM3C_MIG: BioMAP Diversity Plus: CASM3C Assay for Monokine induced gamma interferon (MIG) Biomarker Activity (AID 2283048); conditions: primary human coronary artery smooth muscle cells; actives raise or lower the signal;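 also: MIG protein level measured by ELISA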
[5] = read-out: Intercellular Adhesion Molecule 1 (ICAM1), ICAM1 (gene 3383); assay: BSK_KF3CT_ICAM1: BioMAP Diversity Plus: KF3CT Assay for Intercellular Adhesion Molecule 1 (ICAM1) Biomarker Activity (AID 2283067); conditions: primary human keratinocytes with fibroblasts; actives raise or lower the signal
Procedure, shortened: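 Human keratinocyte plus foreskin fibroblast primary co-culture was exposed to chemical for 24 h. ICAM-1 was then quantified by ELISA, and the data were fit bidirectionally against DMSO as the negative control and baseline.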

[6] = read-out: C-C motif chemokine 2 (Homo sapiens) (UniProt P13500); assay: BSK_KF3CT_MCP1: BioMAP Diversity Plus: KF3CT Assay for Monocyte Chemoattractant Protein 1 (MCP1/CCL2) Biomarker Activity (AID 2283073); conditions: primary human keratinocytes with fibroblasts; actives raise or lower the signal
Procedure, shortened: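 Human keratinocyte plus foreskin fibroblast primary co-culture exposed to chemical for 24 h. MCP-1 levels measured by ELISA. Bidirectional curve fitting relative to DMSO negative control as baseline.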

[7] = read-out: E-selectin (Homo sapiens) (UniProt P16581); assay: BSK_LPS_Eselectin: BioMAP Diversity Plus: LPS Assay for Eselectin Biomarker Activity (AID 2283077); conditions: primary human HUVEC with PBMC; actives raise or lower the signal
Procedure, shortened: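 Human umbilical vein endothelial cells co-cultured with peripheral blood mononuclear cells under LPS stimulation; E-selectin measured by ELISA 24 h after chemical dosing. Activity fitted bidirectionally against DMSO as negative control and baseline.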

CD40, CD40 (gene 958) = assay: BSK_SAg_CD40: BioMAP Diversity Plus: SAg Assay for CD40 Biomarker Activity (AID 2283088); conditions: primary human HUVEC with PBMC; actives raise or lower the signal
Procedure, shortened: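 Human umbilical vein endothelial cells co-cultured with PBMC; CD40 levels measured by ELISA with fluorescence read-out 24 h after chemical dosing. Gain or loss of signal fitted bidirectionally against DMSO baseline.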

[8] = read-out: Interleukin-8 (IL8), CXCL8 (gene 3576); assay: BSK_SAg_IL8: BioMAP Diversity Plus: SAg Assay for Interleukin-8 (IL8) Biomarker Activity (AID 2283094); conditions: primary human HUVEC with PBMC; actives raise or lower the signal
Procedure, shortened: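 Human umbilical vein endothelial cells co-cultured with PBMC, stimulated with superantigen; IL-8 measured by ELISA 24 h after chemical dosing. Bidirectional fitting versus DMSO; SRB staining in parallel cultures tracks cytotoxicity.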

[9] = BSK_SAg_Proliferation: Cell Proliferation Assessment in the BioMAP Diversity Plus: SAg Assay (AID 2283095); conditions: primary human HUVEC with PBMC
Procedure, shortened: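 Human umbilical vein endothelial cells co-cultured with PBMC; sulforhodamine B total-protein staining (0.1% SRB after 10% TCA fixation, absorbance 560 nm) at 96 h in sub-confluent culture. Fitted bidirectionally against DMSO.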

[10] = BSK_SAg_SRB: Viability Assessment in the BioMAP Diversity Plus: SAg Assay (AID 2283096); conditions: primary human HUVEC with PBMC;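 also: cells read one day after compound addition; hits may be either gain or loss of signal compared with DMSO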
Procedure, shortened: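 Total protein by sulforhodamine B staining, 24 h after dosing, in HUVEC–PBMC co-culture; DMSO-referenced bidirectional fitting.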

[11] = BSK_3C_Vis: BioMAP Diversity Plus: 3C Assay for Morphology Visualization (AID 2283025); conditions: primary human endothelial cells (HUVEC);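 also: fitted both ways so gain or loss versus DMSO counts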;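 as to AC50: light microscopy image of cell morphology used as background control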
Procedure, shortened: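 Human umbilical vein endothelial cell morphology was inspected by light microscopy 24 h after chemical dosing; scored bidirectionally relative to DMSO.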

[12] = read-out: Transforming growth factor beta 1 (TGFb1), TGFB1 (gene 7040); assay: BSK_KF3CT_TGFb1: BioMAP Diversity Plus: KF3CT Assay for Transforming growth factor beta 1 (TGFb1) Biomarker Activity (AID 2283072); conditions: primary human keratinocytes with fibroblasts; actives raise or lower the signal
Procedure, shortened: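 Human keratinocyte/foreskin fibroblast co-culture; TGF-b1 measured by ELISA 24 h after dosing, fitted bidirectionally versus DMSO. Cytotoxicity checked in parallel cultures by total protein (SRB staining, 560 nm).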

[13] = BSK_BT_PBMCCytotoxicity: PBMC Cytotoxicity Assessment in the BioMAP Diversity Plus: BT Assay (AID 2284225); conditions: primary human B cells with PBMC;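 also: PBMC viability measured by Alamar Blue dye reduction fluorescence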
Procedure, shortened: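 PBMC (75,000/well) pretreated with compound 1 h, then activated with SEB and TSST-1 (20 ng/mL each final), incubated 90 h; Alamar Blue added 6 h, fluorescence read at 546/580 nm. Fitted relative to DMSO.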

[14] = BSK_BT_Bcell_Proliferation: Viability Assessment in the BioMAP Diversity Plus: BT Assay for B cell Proliferation (AID 2284227); conditions: primary human B cells with PBMC
Procedure, shortened: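 SRB-based protein staining (0.1% SRB after 10% TCA fixation, 560 nm) quantifies proliferation in human B cells co-cultured with PBMC, 72 h post-dosing, with signal gain scored relative to DMSO negative control.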

[15] = read-out: Interleukin 6 (IL6), IL6 (gene 3569); assay: BSK_BT_xIL6: BioMAP Diversity Plus: BT Assay for Interleukin 6 (IL6) Biomarker Activity (AID 2284228); conditions: primary human B cells with PBMC
Procedure, shortened: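 Human B cell plus PBMC co-culture exposed to test chemical for 24 h; secreted IL-6 quantified by Luminex xMAP bead assay. Activity fitted in the positive direction against DMSO as negative control and baseline.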

[16] = read-out: Interleukin 17A (IL17A), IL17A (gene 3605); assay: BSK_BT_xIL17A: BioMAP Diversity Plus: BT Assay for Interleukin 17A (IL17A) Biomarker Activity (AID 2284229); conditions: primary human B cells with PBMC
Procedure, shortened: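 B cells co-cultured with PBMC were exposed to test chemicals, and secreted IL-17A was quantified 24 h after dosing by Luminex xMAP bead immunoassay. Activity was fitted in the gain direction against DMSO as baseline.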

[17] = read-out: Collagen IV, COL4A1 (gene 1282); assay: BSK_MyoF_CollagenIV: BioMAP Diversity Plus: MyoF Assay for Collagen IV Biomarker Activity (AID 2284247); conditions: primary human lung fibroblasts
Procedure, shortened: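 Primary human lung fibroblasts (MyoF system) dosed 24 h; Collagen IV measured by ELISA. Activity fitted in positive direction against DMSO; cytotoxicity tracked by SRB total-protein staining in parallel cultures.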

[18] = read-out: Matrix Metallopeptidase 1 (MMP1), MMP1 (gene 4312); assay: BSK_MyoF_MMP1: BioMAP Diversity Plus: MyoF Assay for Matrix Metallopeptidase 1 (MMP1) Biomarker Activity (AID 2284268); conditions: primary human lung fibroblasts
Procedure, shortened: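 ELISA readout of MMP1 in primary human lung fibroblast cultures, 24 h post-dosing. Gain of signal versus DMSO vehicle control defines activity. Parallel SRB staining (0.1% after 10% TCA fixation, 560 nm) flags overt cytotoxicity.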

[19] = read-out: TIMP metallopeptidase inhibitor 1 (TIMP1), TIMP1 (gene 7076); assay: BSK_MyoF_TIMP1: BioMAP Diversity Plus: MyoF Assay for TIMP metallopeptidase inhibitor 1 (TIMP1) Biomarker Activity (AID 2284269); conditions: primary human lung fibroblasts
Procedure, shortened: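 Fibroblasts from human lung are dosed with chemical, cultured 24 h, and assayed for TIMP-1 by ELISA. Increases over the DMSO baseline are scored, with SRB total-protein staining run in parallel for cytotoxicity.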

Sequence of E-selectin (Homo sapiens) (P16581 whole entry, looked up): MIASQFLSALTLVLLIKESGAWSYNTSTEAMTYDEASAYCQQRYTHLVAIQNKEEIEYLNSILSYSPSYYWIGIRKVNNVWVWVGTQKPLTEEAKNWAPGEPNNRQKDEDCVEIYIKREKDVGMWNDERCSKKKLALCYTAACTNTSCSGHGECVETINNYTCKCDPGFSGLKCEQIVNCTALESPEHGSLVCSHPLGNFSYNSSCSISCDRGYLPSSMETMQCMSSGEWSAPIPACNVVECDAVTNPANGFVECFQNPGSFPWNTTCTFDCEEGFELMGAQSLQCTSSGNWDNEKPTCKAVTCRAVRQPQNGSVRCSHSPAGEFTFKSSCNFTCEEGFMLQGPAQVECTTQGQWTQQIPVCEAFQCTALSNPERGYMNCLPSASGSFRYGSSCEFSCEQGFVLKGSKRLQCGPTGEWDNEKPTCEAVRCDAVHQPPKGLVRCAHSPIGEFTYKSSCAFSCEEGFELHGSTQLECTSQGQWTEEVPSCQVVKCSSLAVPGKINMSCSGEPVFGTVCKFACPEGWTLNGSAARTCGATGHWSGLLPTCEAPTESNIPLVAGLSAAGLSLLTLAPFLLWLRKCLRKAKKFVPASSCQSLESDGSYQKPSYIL

Oc1ccc(C2(c3ccc(O)cc3)c3ccccc3-c3ccccc32)cc1
AC50 [1]: 9.06 µM (active) and 7.06 µM (active)
AC50 [2]: 33.9 µM (active) and 35.7 µM (active)
AC50 [3]: 29.5 µM (active) and 28.9 µM (active)
AC50 [4]: 914 nM (active) and 799 nM (active)
AC50 [5]: 11.9 µM (active) and 10.4 µM (active)
AC50 [6]: 5.75 µM (active) and 6.7 µM (active)
AC50 [7]: 31.6 µM (active) and 33.9 µM (active)
AC50 (CD40, CD40 (gene 958)): 11.7 µM (active) and 12.5 µM (active)
AC50 [8]: 8.55 µM (active) and 9.2 µM (active)
AC50 [9]: 9.89 µM (active) and 9.81 µM (active)
AC50 [10]: 15.9 µM (active) and 15.6 µM (active)

N#CCCCCC#N
outcome [1]: inactive
outcome [11]: inactive
outcome [2]: inactive
outcome [3]: inactive
outcome [4]: inactive
outcome [5]: inactive
outcome [12]: inactive
outcome [6]: inactive
outcome [7]: inactive
outcome (CD40, CD40 (gene 958)): inactive
outcome [8]: inactive
outcome [9]: inactive
outcome [10]: inactive

CC(C)COP(=O)(OCC(C)C)OCC(C)C
outcome [1]: inactive
outcome [11]: inactive
outcome [2]: inactive
outcome [3]: inactive
outcome [4]: inactive
outcome [5]: inactive
outcome [12]: inactive
outcome [6]: inactive
outcome [7]: inactive
outcome (CD40, CD40 (gene 958)): inactive
outcome [8]: inactive
outcome [9]: inactive
outcome [10]: inactive
outcome [13]: inactive
outcome [14]: inactive
outcome [15]: inactive
outcome [16]: inactive
outcome [17]: inactive
outcome [18]: inactive
outcome [19]: inactive

CCCCCCCCCCCC#N
AC50 [1]: 28.6 µM (active)
AC50 [11]: 40.2 µM (active)
AC50 [2]: 20.6 µM (active)
outcome [3]: inactive
outcome [4]: inactive
outcome [5]: inactive
outcome [12]: inactive
outcome [6]: inactive
AC50 [7]: 31.5 µM (active)
AC50 (CD40, CD40 (gene 958)): 27.7 µM (active)
AC50 [8]: 32.7 µM (active)
outcome [10]: inactive
outcome [13]: inactive
outcome [14]: inactive
outcome [15]: inactive
outcome [16]: inactive
outcome [17]: inactive
AC50 [18]: 33.7 µM (active)
AC50 [19]: 31.4 µM (active)

CC1(C)[C@H](C(=O)O[C@H](C#N)c2cccc(Oc3ccccc3)c2)[C@@H]1C=C(Br)Br
outcome [1]: inactive
outcome [11]: inactive
outcome [2]: inactive
outcome [3]: inactive
outcome [4]: inactive
outcome [5]: inactive
outcome [12]: inactive
outcome [6]: inactive
outcome [7]: inactive
outcome (CD40, CD40 (gene 958)): inactive
outcome [8]: inactive
AC50 [9]: 3.97 µM (active)
outcome [9]: inactive
outcome [10]: inactive
outcome [13]: inactive
AC50 [14]: 20 µM (active)
outcome [14]: inactive
AC50 [15]: 15.2 µM (active)
outcome [15]: inactive
AC50 [16]: 20 µM (active)
outcome [16]: inactive
outcome [17]: inactive
outcome [18]: inactive
outcome [19]: inactive

CNC(=O)Oc1cc(C)c(SC)c(C)c1
AC50 [1]: 24.6 µM (active)
outcome [11]: inactive
outcome [2]: inactive
AC50 [3]: 7.52 µM (active)
outcome [4]: inactive
outcome [5]: inactive
outcome [12]: inactive
outcome [6]: inactive
outcome [7]: inactive
AC50 (CD40, CD40 (gene 958)): 16.7 µM (active)
outcome [8]: inactive
outcome [9]: inactive
outcome [10]: inactive
AC50 [13]: 15.6 µM (active)
AC50 [14]: 20.1 µM (active)
AC50 [15]: 8.6 µM (active)
AC50 [16]: 11.5 µM (active)
outcome [17]: inactive
outcome [18]: inactive
outcome [19]: inactive

O=P1(NCCCl)OCCCN1CCCl (configuration not stated)
outcome [1]: inactive
outcome [11]: inactive
outcome [2]: inactive
outcome [3]: inactive
outcome [4]: inactive
outcome [5]: inactive
outcome [12]: inactive
outcome [6]: inactive
outcome [7]: inactive
outcome (CD40, CD40 (gene 958)): inactive
outcome [8]: inactive
outcome [9]: inactive
outcome [10]: inactive
outcome [13]: inactive
outcome [14]: inactive
outcome [15]: inactive
outcome [16]: inactive
outcome [17]: inactive
outcome [18]: inactive
outcome [19]: inactive
